This is part of a sample that, as a whole, favours compounds with a hit. Of some 83,000 tested, about 20% had one in any assay.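 Results are percent growth after 48 hours of single-concentration exposure. 100 means growth as in untreated cells, lower positive values show inhibition; negative values down to -100 show cell death.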 Unmarked numbers belong to inactive results. Activity calls are given as the source filed them. How the source made its calls: active means growth percent below 10; inactive means the rest.

Among the test systems are SR leukemia; RPMI-8226 leukemia; OVCAR-8 ovarian; OVCAR-5 ovarian; OVCAR-4 ovarian; SK-OV-3 ovarian; IGROV1 ovarian; OVCAR-3 ovarian; HS 578T breast; NCI/ADR-RES ovarian; T-47D breast; BT-549 breast; MDA-MB-435 melanoma; SW-620 colon; MCF7 breast; HCT-116 colon; HCC-2998 colon; KM12 colon.
Common to all, as to experiment: NCI-60 one-dose screen, 48 h (100 = growth as untreated, 0 = no growth, -100 = all killed)
Holding throughout (conditions): 10 µM

For `O=C(O)CCCCSCCCCC(=O)O`, the growth in the assay with SR leukemia is 87.6%; with RPMI-8226 leukemia it was 97.9%; in the assay on OVCAR-8 ovarian it was 106%; in the assay with OVCAR-5 ovarian it was 122%; in the assay on OVCAR-4 ovarian it was 113%; in the assay on SK-OV-3 ovarian it was 98.7%. For the same compound, the growth in the assay with IGROV1 ovarian is 97.9%; in the assay with OVCAR-3 ovarian, 109%; with HS 578T breast, 104%; with NCI/ADR-RES ovarian, 109%; in the assay on T-47D breast it was 86.7%; in the assay with BT-549 breast it was 110%. The growth with MDA-MB-435 melanoma was 107%; in the assay with SW-620 colon, 111%; in the assay with MCF7 breast, 97.5%; with HCT-116 colon, 108%; with HCC-2998 colon it was 106%; with KM12 colon, 110%.
Regarding `O=C(O)c1ccc(CNc2ccc(C(=O)CCl)cc2)cc1`, the growth was 41.8% in the assay with SR leukemia; 85.7% with RPMI-8226 leukemia; 99.3% in the assay on OVCAR-8 ovarian; 96.8% in the assay with OVCAR-5 ovarian; 91% with OVCAR-4 ovarian; 100% in the assay on SK-OV-3 ovarian. Further, the growth was 134% with IGROV1 ovarian; 90.5% with OVCAR-3 ovarian; 87.4% in the assay on HS 578T breast; 123% with NCI/ADR-RES ovarian; 58.1% in the assay with T-47D breast; 96.4% in the assay on BT-549 breast. Also, the growth in the assay on MDA-MB-435 melanoma is 87.7%; with SW-620 colon, 93.4%; in the assay on MCF7 breast, 32.4%; in the assay on HCT-116 colon, 80.8%; in the assay with HCC-2998 colon it was 127%; with KM12 colon it was 101%.
As for `C[C@]12CC[C@H]3[C@@H](CCC4=CC(=O)CC[C@@]43C)[C@@H]1CC[C@@H]2c1csc(N)n1`, the growth in the assay on SR leukemia is 26.4%; in the assay on RPMI-8226 leukemia it was 19.1%; in the assay with OVCAR-8 ovarian, 46.5%; in the assay with OVCAR-5 ovarian, 99.8%; in the assay on OVCAR-4 ovarian it was 23.1%; with SK-OV-3 ovarian, 89.1%. Further, the growth in the assay on IGROV1 ovarian is 87.3%; in the assay on OVCAR-3 ovarian, 63%; with HS 578T breast, 104%; in the assay on NCI/ADR-RES ovarian, 32.1%; with T-47D breast, 24.8%; in the assay with BT-549 breast it was 34.2%. Further, the growth with MDA-MB-435 melanoma is 55.5%; with SW-620 colon, 56.9%; with MCF7 breast it was 26%; in the assay on HCT-116 colon, 32.7%; with HCC-2998 colon, 45.8%; in the assay with KM12 colon it was 50.8%.
For the compound `Oc1cc(O)c(Br)cc1Br`, the growth in the assay on SR leukemia is 85.7%; with RPMI-8226 leukemia, 99.4%; with OVCAR-8 ovarian, 103%; in the assay with OVCAR-5 ovarian, 107%; in the assay with OVCAR-4 ovarian, 98.2%; in the assay on SK-OV-3 ovarian, 107%. Further, the growth with IGROV1 ovarian is 102%; in the assay on OVCAR-3 ovarian it was 110%; with HS 578T breast, 107%; in the assay with NCI/ADR-RES ovarian, 105%; with T-47D breast it was 90.2%; with BT-549 breast it was 93.8%. Also, the growth in the assay on MDA-MB-435 melanoma was 101%; in the assay with SW-620 colon, 105%; in the assay with MCF7 breast it was 91.3%; with HCT-116 colon, 97.3%; in the assay on HCC-2998 colon, 94.6%; with KM12 colon it was 101%.
As for `CCOc1cc(Br)c(C(C)NC(=O)c2cccc(OC)c2)cc1OCC` (configuration not stated), the growth with SR leukemia is 3.32% (active); in the assay on RPMI-8226 leukemia, 36.3%; in the assay with OVCAR-8 ovarian it was 84.3%; in the assay with OVCAR-5 ovarian it was 88.7%; in the assay with OVCAR-4 ovarian it was 64.5%; with SK-OV-3 ovarian it was 96%. Further, the growth with IGROV1 ovarian is 73.8%; in the assay with OVCAR-3 ovarian it was 74.8%; with HS 578T breast, 75.5%; with NCI/ADR-RES ovarian, 94.4%; in the assay with T-47D breast it was 80.8%; in the assay with BT-549 breast it was 87%. For the same compound, the growth was 6.36% (active) in the assay on MDA-MB-435 melanoma; 85.7% in the assay on SW-620 colon; 64.4% in the assay with MCF7 breast; 56.2% in the assay on HCT-116 colon; 37.7% in the assay on HCC-2998 colon; 84.1% with KM12 colon.
On to `CCCc1c(C)nc2scc(-c3ccc(Cl)cc3)n2c1=O`, for which the growth in the assay on SR leukemia was 83.1%; in the assay with RPMI-8226 leukemia, 96.4%; in the assay on OVCAR-8 ovarian, 107%; in the assay on OVCAR-5 ovarian, 104%; in the assay on OVCAR-4 ovarian, 97.3%; in the assay with SK-OV-3 ovarian, 103%. Moreover, the growth in the assay with IGROV1 ovarian is 107%; with OVCAR-3 ovarian it was 104%; with HS 578T breast it was 101%; with NCI/ADR-RES ovarian, 101%; in the assay with T-47D breast it was 86.5%; with BT-549 breast it was 98.3%. For the same compound, the growth in the assay with MDA-MB-435 melanoma was 108%; in the assay on SW-620 colon it was 109%; in the assay on MCF7 breast it was 95.2%; in the assay on HCT-116 colon, 99.1%; with HCC-2998 colon, 106%; in the assay on KM12 colon, 98.2%.
On to `O=c1c2cccc3c(Nc4ccc(Br)cn4)ccc(c32)c2nc3ccccc3n12`, for which the growth with SR leukemia was 52.9%; in the assay with RPMI-8226 leukemia, 56.2%; in the assay with OVCAR-8 ovarian, 103%; with OVCAR-5 ovarian, 90.7%; in the assay with OVCAR-4 ovarian, 53.7%; in the assay on SK-OV-3 ovarian, 94.3%. For the same compound, the growth in the assay on IGROV1 ovarian was 48.9%; in the assay on OVCAR-3 ovarian, 94.1%; with HS 578T breast, 81.2%; in the assay with NCI/ADR-RES ovarian, 93.5%; in the assay with T-47D breast, 18.9%; in the assay with BT-549 breast, 84.4%. Besides, the growth with MDA-MB-435 melanoma was 97%; with SW-620 colon, 94.8%; with MCF7 breast, 4.15% (active); in the assay with HCT-116 colon it was 88.2%; in the assay with HCC-2998 colon it was 74.8%; in the assay with KM12 colon, 77.2%.
For `O=C(CCl)N1c2ccccc2Sc2ccc3ccccc3c21`, the growth in the assay with SR leukemia was -11.4% (active); with RPMI-8226 leukemia, -47.3% (active); in the assay on OVCAR-8 ovarian, -24.2% (active); with OVCAR-5 ovarian it was 21%; in the assay with OVCAR-4 ovarian it was -41.9% (active); in the assay on SK-OV-3 ovarian, 17.6%. The growth in the assay with IGROV1 ovarian is -71.2% (active); in the assay with OVCAR-3 ovarian, -82.5% (active); in the assay on HS 578T breast it was -0.68% (active); in the assay with NCI/ADR-RES ovarian, -25.8% (active); in the assay on T-47D breast it was -68.2% (active); in the assay with BT-549 breast it was -40.9% (active). The growth was -34.7% (active) in the assay with MDA-MB-435 melanoma; -65.6% (active) in the assay on SW-620 colon; 10% (active) in the assay on MCF7 breast; -99.6% (active) in the assay with HCT-116 colon; -94.4% (active) in the assay on HCC-2998 colon; -77.5% (active) in the assay with KM12 colon.
For `CCC(OC(=O)CC(C)C)c1ccccc1` (configuration not stated), the growth with SR leukemia is 101%; with RPMI-8226 leukemia, 105%; in the assay on OVCAR-8 ovarian, 93.4%; with OVCAR-5 ovarian it was 104%; in the assay with OVCAR-4 ovarian, 112%; with SK-OV-3 ovarian, 102%. Further, the growth is 111% in the assay on IGROV1 ovarian; 107% in the assay on OVCAR-3 ovarian; 104% with HS 578T breast; 98.8% with NCI/ADR-RES ovarian; 84.5% with T-47D breast; 101% in the assay on BT-549 breast. Moreover, the growth is 104% in the assay with MDA-MB-435 melanoma; 105% with SW-620 colon; 94.3% in the assay on MCF7 breast; 107% in the assay on HCT-116 colon; 101% with HCC-2998 colon; 107% in the assay on KM12 colon.
